Experimental data as given in the supplement of paper PMC10849652.
About 7,900 targets were measured; listed, in parts, are those with a hit and a random draw of the rest. About 0.6% of all pairs of compound and target were hits. Values without a mark were called inactive.

Legend:
Test in all cases: log2 fold change, soluble protein after heating vs DMSO (PISA); higher = thermal stabilisation; K562 cells, 10 uM, 30 min; active = over 0.2 and 3.5 SD of the protein, either way, in both replicates (recomputed)
saracatinib = compound: CN1CCN(CCOc2cc(OC3CCOCC3)c3c(Nc4c(Cl)ccc5c4OCO5)ncnc3c2)CC1 [saracatinib]
How it was run: (§1)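 Aliquots of K562 cells (2×10^6 cells/mL) treated with 10 μM compound for 30 min were heated for 3 min over 48°C-58°C. After pooling and extraction in PBS with 0.5% NP-40 at 4°C, soluble protein from a 21,000xg, 90 min spin was quantified by TMTpro 16plex LC-MS/MS with channel sums equalised. Thermal stability is expressed against control samples, from duplicates, as a log2 fold change.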

sotrastaurin = compound: CN1CCN(c2nc(C3=C(c4c[nH]c5ccccc45)C(=O)NC3=O)c3ccccc3n2)CC1 [sotrastaurin]
How it was run: as §1

alvocidib = compound: CN1CC[C@H](c2c(O)cc(O)c3c(=O)cc(-c4ccccc4Cl)oc23)[C@H](O)C1 [alvocidib]
How it was run: as §1

Tubastatin A = compound: CN1CCc2c(c3ccccc3n2Cc2ccc(C(=O)NO)cc2)C1 [Tubastatin A]
How it was run: as §1

[1] = compound: CNC(=O)C1=CC=CC=C1NC2=NC(=NC=C2Cl)NC3=C(C=C(C=C3)N4CCOCC4)OC
How it was run: as §1

defactinib = compound: CNC(=O)c1ccc(Nc2ncc(C(F)(F)F)c(NCc3nccnc3N(C)S(C)(=O)=O)n2)cc1 [defactinib]
How it was run: as §1

rucaparib = compound: CNCc1ccc(-c2[nH]c3cc(F)cc4c3c2CCNC4=O)cc1 [rucaparib]
How it was run: as §1

[2] = compound: CNc1nc(-c2ccc3c(N)n[nH]c3c2)cc(N2C[C@@H](C(=O)NC3CCCCC3)CC[C@H]2C)n1
How it was run: as §1

encorafenib = compound: COC(=O)N[C@@H](C)CNc1nccc(-c2cn(C(C)C)nc2-c2cc(Cl)cc(NS(C)(=O)=O)c2F)n1 [encorafenib]
How it was run: as §1

[3] = compound: COC(=O)[C@H](CCSC)NC(=O)C1=C(C=C(C=C1)NC[C@H](CS)N)C2=CC=CC=C2
How it was run: as §1

Chain of UniProt Q8NEZ4 (Q8NEZ4 whole entry, looked up): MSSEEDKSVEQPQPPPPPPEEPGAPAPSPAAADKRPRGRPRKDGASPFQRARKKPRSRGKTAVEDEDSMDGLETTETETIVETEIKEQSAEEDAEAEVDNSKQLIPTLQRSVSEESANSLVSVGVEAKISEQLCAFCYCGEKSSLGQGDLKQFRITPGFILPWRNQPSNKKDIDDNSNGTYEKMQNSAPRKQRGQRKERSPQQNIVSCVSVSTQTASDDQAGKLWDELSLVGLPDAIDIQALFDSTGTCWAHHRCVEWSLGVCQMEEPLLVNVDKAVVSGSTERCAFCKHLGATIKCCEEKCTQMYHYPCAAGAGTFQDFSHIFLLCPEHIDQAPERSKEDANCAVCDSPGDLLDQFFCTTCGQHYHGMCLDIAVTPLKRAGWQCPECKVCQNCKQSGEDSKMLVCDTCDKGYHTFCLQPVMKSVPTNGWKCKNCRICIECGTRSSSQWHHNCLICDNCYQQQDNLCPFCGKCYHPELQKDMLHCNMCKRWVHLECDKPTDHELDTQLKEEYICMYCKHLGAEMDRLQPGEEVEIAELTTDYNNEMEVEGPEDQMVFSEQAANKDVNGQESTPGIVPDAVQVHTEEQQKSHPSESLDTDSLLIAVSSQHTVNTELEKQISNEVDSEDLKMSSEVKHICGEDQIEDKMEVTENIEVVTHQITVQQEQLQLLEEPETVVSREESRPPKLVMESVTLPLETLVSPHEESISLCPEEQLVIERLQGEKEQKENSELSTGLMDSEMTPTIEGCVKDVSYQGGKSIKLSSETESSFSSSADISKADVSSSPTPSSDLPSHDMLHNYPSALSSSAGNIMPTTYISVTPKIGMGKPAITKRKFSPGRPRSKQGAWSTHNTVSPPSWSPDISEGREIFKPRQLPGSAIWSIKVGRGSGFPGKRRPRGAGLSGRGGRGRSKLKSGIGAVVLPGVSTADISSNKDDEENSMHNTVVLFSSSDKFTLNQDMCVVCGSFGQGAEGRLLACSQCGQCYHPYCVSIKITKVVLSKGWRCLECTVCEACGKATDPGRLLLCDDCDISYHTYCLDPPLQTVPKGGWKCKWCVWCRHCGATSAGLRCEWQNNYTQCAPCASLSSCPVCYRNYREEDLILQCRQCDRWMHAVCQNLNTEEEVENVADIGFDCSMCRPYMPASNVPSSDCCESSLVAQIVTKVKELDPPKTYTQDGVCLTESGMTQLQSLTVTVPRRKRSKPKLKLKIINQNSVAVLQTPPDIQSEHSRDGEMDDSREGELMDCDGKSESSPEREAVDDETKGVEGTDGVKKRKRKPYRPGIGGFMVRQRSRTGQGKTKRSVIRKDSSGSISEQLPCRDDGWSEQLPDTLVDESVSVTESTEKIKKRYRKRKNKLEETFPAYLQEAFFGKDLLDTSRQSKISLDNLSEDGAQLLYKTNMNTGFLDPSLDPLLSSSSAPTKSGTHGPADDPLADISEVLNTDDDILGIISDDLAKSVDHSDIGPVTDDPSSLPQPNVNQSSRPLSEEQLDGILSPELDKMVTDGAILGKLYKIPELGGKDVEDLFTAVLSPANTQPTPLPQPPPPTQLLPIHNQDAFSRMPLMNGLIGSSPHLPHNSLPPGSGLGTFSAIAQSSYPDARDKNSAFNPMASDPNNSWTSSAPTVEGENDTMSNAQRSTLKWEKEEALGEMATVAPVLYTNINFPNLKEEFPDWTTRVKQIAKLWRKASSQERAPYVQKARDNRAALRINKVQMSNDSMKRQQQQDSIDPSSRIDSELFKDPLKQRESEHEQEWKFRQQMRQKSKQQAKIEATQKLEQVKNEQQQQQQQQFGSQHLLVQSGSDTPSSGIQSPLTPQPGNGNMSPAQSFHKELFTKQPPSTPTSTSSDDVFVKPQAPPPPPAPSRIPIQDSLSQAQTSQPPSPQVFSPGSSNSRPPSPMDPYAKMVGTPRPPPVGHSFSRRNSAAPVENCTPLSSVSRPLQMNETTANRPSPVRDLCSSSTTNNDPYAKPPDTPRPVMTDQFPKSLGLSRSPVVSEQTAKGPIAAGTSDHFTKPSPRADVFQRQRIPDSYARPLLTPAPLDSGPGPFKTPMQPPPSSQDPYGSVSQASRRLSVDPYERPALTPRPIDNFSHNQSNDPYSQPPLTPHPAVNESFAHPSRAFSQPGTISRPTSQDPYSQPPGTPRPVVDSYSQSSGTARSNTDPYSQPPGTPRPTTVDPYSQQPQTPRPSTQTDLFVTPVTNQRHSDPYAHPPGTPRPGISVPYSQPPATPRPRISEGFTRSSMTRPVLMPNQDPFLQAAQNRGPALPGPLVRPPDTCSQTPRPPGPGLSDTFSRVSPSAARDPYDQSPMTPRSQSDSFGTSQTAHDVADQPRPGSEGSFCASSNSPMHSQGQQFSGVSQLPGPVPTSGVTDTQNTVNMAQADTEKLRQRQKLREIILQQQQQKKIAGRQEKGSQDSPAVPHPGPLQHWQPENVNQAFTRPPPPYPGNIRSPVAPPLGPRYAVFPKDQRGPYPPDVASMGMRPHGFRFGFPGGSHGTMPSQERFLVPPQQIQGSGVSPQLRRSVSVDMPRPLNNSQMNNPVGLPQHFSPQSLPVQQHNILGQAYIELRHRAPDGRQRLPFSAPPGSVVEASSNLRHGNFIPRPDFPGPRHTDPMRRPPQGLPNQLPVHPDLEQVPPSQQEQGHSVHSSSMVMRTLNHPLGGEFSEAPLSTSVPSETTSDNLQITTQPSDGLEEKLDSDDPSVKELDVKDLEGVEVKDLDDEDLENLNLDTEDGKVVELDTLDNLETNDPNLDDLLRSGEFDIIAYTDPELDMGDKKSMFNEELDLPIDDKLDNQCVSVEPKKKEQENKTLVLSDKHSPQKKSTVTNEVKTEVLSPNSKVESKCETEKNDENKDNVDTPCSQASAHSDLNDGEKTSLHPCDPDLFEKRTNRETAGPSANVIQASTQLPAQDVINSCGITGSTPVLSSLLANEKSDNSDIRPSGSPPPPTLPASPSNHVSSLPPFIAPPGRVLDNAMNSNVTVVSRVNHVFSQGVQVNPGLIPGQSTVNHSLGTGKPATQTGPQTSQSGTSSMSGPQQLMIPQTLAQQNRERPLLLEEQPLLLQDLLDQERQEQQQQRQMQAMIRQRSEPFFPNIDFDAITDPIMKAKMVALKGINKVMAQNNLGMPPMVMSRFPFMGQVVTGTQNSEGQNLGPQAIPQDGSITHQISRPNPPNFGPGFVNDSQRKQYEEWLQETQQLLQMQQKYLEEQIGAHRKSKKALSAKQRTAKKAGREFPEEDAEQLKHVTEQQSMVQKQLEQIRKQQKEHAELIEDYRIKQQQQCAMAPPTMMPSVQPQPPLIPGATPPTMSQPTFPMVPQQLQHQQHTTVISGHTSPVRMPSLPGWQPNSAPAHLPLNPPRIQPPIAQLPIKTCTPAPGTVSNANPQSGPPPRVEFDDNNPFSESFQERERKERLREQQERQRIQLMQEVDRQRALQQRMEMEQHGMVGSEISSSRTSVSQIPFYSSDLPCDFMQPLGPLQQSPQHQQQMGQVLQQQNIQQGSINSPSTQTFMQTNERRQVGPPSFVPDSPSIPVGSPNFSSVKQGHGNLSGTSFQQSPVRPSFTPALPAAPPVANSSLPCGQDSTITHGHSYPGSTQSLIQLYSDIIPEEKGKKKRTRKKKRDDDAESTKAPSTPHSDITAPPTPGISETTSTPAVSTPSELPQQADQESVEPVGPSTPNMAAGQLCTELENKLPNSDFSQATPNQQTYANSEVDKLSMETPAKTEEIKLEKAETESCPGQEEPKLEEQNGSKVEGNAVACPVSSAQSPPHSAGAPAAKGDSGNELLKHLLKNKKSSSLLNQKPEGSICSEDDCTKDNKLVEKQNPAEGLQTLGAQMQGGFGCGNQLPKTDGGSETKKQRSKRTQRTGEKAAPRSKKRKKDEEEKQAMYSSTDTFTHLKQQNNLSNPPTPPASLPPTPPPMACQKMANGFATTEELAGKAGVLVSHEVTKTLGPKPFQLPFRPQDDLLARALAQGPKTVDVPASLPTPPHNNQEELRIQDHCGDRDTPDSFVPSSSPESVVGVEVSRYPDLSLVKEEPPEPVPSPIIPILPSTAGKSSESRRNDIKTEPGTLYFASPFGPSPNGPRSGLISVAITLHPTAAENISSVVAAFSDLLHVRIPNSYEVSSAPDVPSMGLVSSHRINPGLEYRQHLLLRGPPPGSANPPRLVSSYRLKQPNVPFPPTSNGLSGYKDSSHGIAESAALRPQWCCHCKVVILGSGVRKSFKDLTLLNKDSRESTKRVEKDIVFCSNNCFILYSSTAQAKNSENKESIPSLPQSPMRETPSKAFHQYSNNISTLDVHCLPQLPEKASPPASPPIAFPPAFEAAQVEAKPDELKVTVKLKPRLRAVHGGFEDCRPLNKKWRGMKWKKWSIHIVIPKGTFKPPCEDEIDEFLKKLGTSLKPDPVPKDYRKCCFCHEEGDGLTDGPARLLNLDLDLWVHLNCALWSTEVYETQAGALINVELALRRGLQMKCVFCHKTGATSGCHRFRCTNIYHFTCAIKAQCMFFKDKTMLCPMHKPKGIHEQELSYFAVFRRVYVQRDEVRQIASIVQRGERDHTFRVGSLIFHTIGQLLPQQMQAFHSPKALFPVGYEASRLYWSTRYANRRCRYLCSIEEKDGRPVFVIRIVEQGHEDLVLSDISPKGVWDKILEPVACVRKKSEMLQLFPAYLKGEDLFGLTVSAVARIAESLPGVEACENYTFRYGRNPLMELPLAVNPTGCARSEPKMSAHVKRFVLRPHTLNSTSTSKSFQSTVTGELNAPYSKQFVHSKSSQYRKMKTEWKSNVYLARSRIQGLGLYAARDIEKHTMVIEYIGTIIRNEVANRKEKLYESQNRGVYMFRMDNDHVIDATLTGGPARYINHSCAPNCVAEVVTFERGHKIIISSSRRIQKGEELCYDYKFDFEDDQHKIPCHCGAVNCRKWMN
Chain of UniProt Q9H6K1 (Q9H6K1 whole entry, looked up): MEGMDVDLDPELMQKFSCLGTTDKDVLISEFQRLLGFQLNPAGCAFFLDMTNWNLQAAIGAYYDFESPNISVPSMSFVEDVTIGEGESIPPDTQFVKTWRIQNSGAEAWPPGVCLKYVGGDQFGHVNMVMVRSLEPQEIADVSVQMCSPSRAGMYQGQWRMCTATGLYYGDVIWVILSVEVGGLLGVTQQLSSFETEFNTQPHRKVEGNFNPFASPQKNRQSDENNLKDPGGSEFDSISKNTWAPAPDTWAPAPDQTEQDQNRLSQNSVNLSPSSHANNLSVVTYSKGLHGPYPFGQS

Target	log2 fold change (saracatinib)	log2 fold change (sotrastaurin)	log2 fold change (alvocidib)	log2 fold change (Tubastatin A)	log2 fold change [1]	log2 fold change (defactinib)	log2 fold change (rucaparib)	log2 fold change [2]	log2 fold change (encorafenib)	log2 fold change [3]
MAPKAPK3 (UniProt Q16644)	0.134	-0.117	0.011	-0.077	0.117	-0.051	-0.023	0.011	0.106	-0.01
LIMD1 (UniProt Q9UGP4)	0.074	-0.011	-0.03	-0.034	-0.029	-0.03	-0.008	-0.01	0.004	0.004
LEO1 (UniProt Q8WVC0)	-0.047	-0.085	-0.137	0.061	-0.039	-0.211	-0.151	-0.055	-0.033	-0.082
LMNA (UniProt P02545)	0.041	-0.083	-0.214 (active)	-0.033	0.003	-0.121	-0.08	-0.138	-0.019	0.042
MFN2 (UniProt O95140)	-0.005	0.045	-0.012	0.02	-0.024	-0.066	0.041	0.058	-0.006	-0.026
ITIH4 (UniProt Q14624)	0.045	0.271	0.005	-0.003	-0.001	0.101	-0.142	-0.124	-0.001	-0.009
MED25 isoform 3 (UniProt Q71SY5)	-0.079	0.031	-0.102	-0.042	-0.014	-0.045	0.104	0.036	0.083	-0.111
KPNB1 (UniProt Q14974)	-0.076	-0.21	-0.01	0.031	0.043	-0.039	0.126	0.032	0.201	-0.063
ILRUN (UniProt Q9H6K1)	-0.132	-0.029	-0.022	0.116	0.023	-0.036	0.037	0.049	0.045	0.121
LRPPRC (UniProt P42704)	-0.281	-0.874	-0.58	0.316	-0.241	-0.346	0.395	-0.175	0.116	-0.103
KIF1B isoform 4 (UniProt O60333)	-0.033	-0.014	-0.018	0.025	0.016	-0.004	-0.006	-0.097	0.023	-0.016
KIF11 (UniProt P52732)	-0.059	-0.2	0.041	0.05	0.275	0.017	0.183	0.088	0.174	-0.055
MCUR1 (UniProt Q96AQ8)	-0.002	0.053	-0.035	0.014	0.014	-0.047	-0.038	0.014	-0.009	-0.028
MAP3K7 (UniProt O43318)	-0.07	-0.146	-0.072	0.054	0.023	-0.023	0.099	-0.035	0.1	-0.011
IK (UniProt Q13123)	-0.006	-0.037	0.108	0.05	-0.036	0.013	0.198	-0.059	0.197	0.002
MARK3 (UniProt P27448)	0.024	-0.434 (active)	-0.011	0.058	-0.367	-0.176	-0.016	-0.069	0.096	0.033
LUC7L3 (UniProt O95232)	-0.003	0.013	-0.049	-0.007	-0.314 (active)	-0.113	-0.008	-0.048	0.028	-0.003
MED16 (UniProt Q9Y2X0)	-0.006	-0.044	-0.236	-0.098	0.074	-0.009	-0.004	0.043	-0.025	-0.052
KLHDC4 (UniProt Q8TBB5)	-0.006	-0.037	0.074	-0.072	0.02	0.021	0.115	-0.029	0.106	-0.066
IPO7 (UniProt O95373)	-0.004	-0.089	-0.146	0.023	0.01	-0.163	-0.083	-0.012	0.052	-0.015
IKZF1 (UniProt Q13422)	0.038	-0.133	-0.127	-0.018	-0.042	-0.1	-0.026	-0.029	-0.052	-0.008
METTL18 (UniProt O95568)	0.024	0.066	-0.056	-0.037	-0.042	-0.021	-0.041	-0.031	0.108	-0.176
MAP1LC3B2 (UniProt A6NCE7)	0.016	-0.115	-0.063	0.037	0.026	-0.015	0.004	-0.015	0.032	-0.048
MCL1 (UniProt Q07820)	0.011	-0.114	-0.056	0.268	-0.022	-0.015	0.029	-0.063	0.004	0.047
INTS7 (UniProt Q9NVH2)	0.035	-0.503 (active)	-0.095	0	0.529 (active)	-0.096	0.019	-0.003	0.036	-0.019
ILF3 isoform 7 (UniProt Q12906)	0.001	0.087	0.362	-0.044	0.03	0.554 (active)	0.202	-0.003	0.032	0
LRFN1 (UniProt Q9P244)	0.053	-0.08	-0.44 (active)	-0.006	-0.24	-0.048	0.062	-0.028	-0.227	-0.069
KMT2C isoform 3 (UniProt Q8NEZ4)	-0.026	-0.02	-0.084	-0.029	0.009	-0.043	-0.043	-0.046	-0.012	0.035
ILK (UniProt Q13418)	-0.119	0.043	-0.107	0.01	-0.034	0	0.026	0.031	0.03	0.06
LMNB2 (UniProt Q03252)	-0.031	-0.127	-0.02	0.02	0.027	-0.201	-0.085	-0.073	-0.009	0.049
